In PubChem BioAssay AID1159580 (chemical genetic matrix, 2015):
Several values for one entry are separate records, joined by “and”; a condition that tells them apart may be missing. Equal entries are not always repeated. About 2,000 (36%) of roughly 5,500 compounds were called active. Inconclusive results (about 18%) are left out. Rule as the data show it: active = normalized growth mostly below about 0.91 (no sharp cut-off); inconclusive = no clear call, values can overlap the other calls; inactive = mostly above about 0.92. Some of the results follow.

Experiment: chemical genetic growth profiling, strain panel (AID 1159580);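 also: tested at 20 µM; growth read once vehicle control cultures reached saturation at 30 °C; 1 = growth at the plate median or of vehicle wells; lower values mean less growth of the strain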
Details: S. cerevisiae deletion strains, growth OD

Measured: normalized growth

CC12CC3CC(C)(C1)CC(N)(C3)C2
inactive: locus YAL013W, strain DEP1, stronger effect = lower value 1 and 0.983 | locus YAL021C, strain ccr4, stronger effect = lower value 1 | locus YAL026C, strain drs2, stronger effect = lower value 0.99 | locus YAL030W, strain snc1, stronger effect = lower value 0.976 | locus YAL040C, strain CLN3, stronger effect = lower value 1.06 | locus YBL061C, strain skt5, stronger effect = lower value 0.977 | locus YBR009C, strain hhf1, stronger effect = lower value 0.993 | locus YBR021W, strain FUR4, stronger effect = lower value 1.02 | locus YBR023C, strain chs3, stronger effect = lower value 0.985 | locus YBR171W, strain sec66, stronger effect = lower value 0.98 | locus YBR229C, strain ROT2, stronger effect = lower value 0.997 | locus YBR231C, strain swc5, stronger effect = lower value 0.963 | locus YBR279W, strain paf1, stronger effect = lower value 0.981 | locus YCL011C, strain gbp2, stronger effect = lower value 1.01 | locus YCL016C, strain dcc1, stronger effect = lower value 1.01 | locus YCL029C, strain bik1, stronger effect = lower value 1.02 | locus YCL061C, strain MRC1 (second series), stronger effect = lower value 0.994 | locus YCL061C, strain MRC1, stronger effect = lower value 0.989 | locus YCL069W, strain vba3, stronger effect = lower value 0.992 | locus YCR088W, strain abp1, stronger effect = lower value 0.982 | locus YDL005C, strain med2, stronger effect = lower value 0.988 | locus YDL035C, strain GPR1, stronger effect = lower value 0.999 | locus YDL040C, strain nat1, stronger effect = lower value 0.986 | locus YDL074C, strain BRE1, stronger effect = lower value 1.03 | locus YDL101C, strain DUN1, stronger effect = lower value 1.02 | locus YDL134C, strain PPH21, stronger effect = lower value 1 | locus YDL185W, strain tfp1, stronger effect = lower value 1.01 | locus YDL192W, strain arf1, stronger effect = lower value 1.01 | locus YDR001C, strain nth1, stronger effect = lower value 0.999 | locus YDR069C, strain doa4, stronger effect = lower value 0.983 | locus YDR101C, strain arx1, stronger effect = lower value 1.01 | locus YDR137W, strain rgp1, stronger effect = lower value 1.01 | locus YDR150W, strain NUM1, stronger effect = lower value 0.996 and 1 | locus YDR159W, strain sac3, stronger effect = lower value 0.962 | locus YDR162C, strain NBP2, stronger effect = lower value 1.01 | locus YDR195W, strain ref2 0.94 | locus YDR297W, strain sur2, stronger effect = lower value 0.988 | locus YDR318W, strain mcm21, stronger effect = lower value 1.02 | locus YDR334W, strain swr1, stronger effect = lower value 1.01 | locus YDR335W, strain msn5, stronger effect = lower value 0.986 | locus YDR363W, strain ESC2, stronger effect = lower value 0.959 | locus YDR388W, stronger effect = lower value 1.01 | locus YDR392W, strain spt3, stronger effect = lower value 0.993 | locus YDR502C, strain sam2, stronger effect = lower value 1.01 | locus YEL003W, strain gim4, stronger effect = lower value 0.986 | locus YEL037C, strain rad23, stronger effect = lower value 0.981 | locus YEL061C, strain CIN8 (second series), stronger effect = lower value 0.971 | locus YEL061C, strain CIN8, stronger effect = lower value 1 | locus YER002W, strain NOP16, stronger effect = lower value 1.02 | locus YER015W, strain faa2, stronger effect = lower value 0.998 | locus YER016W, strain bim1, stronger effect = lower value 0.979 | locus YER110C, stronger effect = lower value 1 | locus YER111C, strain swi4, stronger effect = lower value 0.983 | locus YER155C, strain BEM2 (second series), stronger effect = lower value 0.989 | locus YER155C, strain BEM2, stronger effect = lower value 1.01 | locus YER167W, strain BCK2, stronger effect = lower value 1.01 | locus YFR010W, strain ubp6, stronger effect = lower value 0.988 | locus YGL078C, strain dbp3, stronger effect = lower value 0.999 | locus YGL086W, strain mad1, stronger effect = lower value 0.988 | locus YGL167C, strain pmr1, stronger effect = lower value 1.01 | locus YGL173C, strain kem1, stronger effect = lower value 0.957 | locus YGL227W, strain vid30, stronger effect = lower value 0.994 | locus YGL240W, strain doc1, stronger effect = lower value 0.966 | locus YGL248W, strain PDE1, stronger effect = lower value 0.999 | locus YGL253W, strain hxk2, stronger effect = lower value 0.977 | locus YGR078C, strain PAC10, stronger effect = lower value 1.02 and 0.97 | locus YGR135W, strain pre9, stronger effect = lower value 1.01 | locus YGR229C, strain SMI1, stronger effect = lower value 1.02 | locus YGR252W, strain gcn5, stronger effect = lower value 0.968 | locus YHR013C, strain ard1, stronger effect = lower value 0.983 | locus YHR027C, strain rpn1, stronger effect = lower value 0.995 | locus YHR030C, strain SLT2, stronger effect = lower value 1.01 and 0.993 | locus YHR079C, strain IRE1 (second series), stronger effect = lower value 1.01 | locus YHR079C, strain IRE1, stronger effect = lower value 0.965 | locus YHR094C, strain hxt1, stronger effect = lower value 1.01 | locus YHR129C, strain ARP1, stronger effect = lower value 1.02 | locus YHR142W, strain chs7, stronger effect = lower value 0.963 | locus YHR200W, strain rpn10, stronger effect = lower value 1 | locus YIL066C, strain RNR3, stronger effect = lower value 1.01 | locus YIL073C, strain SPO22, stronger effect = lower value 1.09 | locus YIL125W, strain kgd1, stronger effect = lower value 1 | locus YIR030C, strain dcg1, stronger effect = lower value 1.01 | locus YJL092W, strain hpr5, stronger effect = lower value 0.983 | locus YJL095W, strain BCK1 (second series), stronger effect = lower value 0.985 | locus YJL095W, strain BCK1, stronger effect = lower value 1.04 and 1 | locus YJL115W, strain asf1, stronger effect = lower value 0.976 | locus YJL129C, strain trk1, stronger effect = lower value 0.958 | locus YJL134W, strain LCB3, stronger effect = lower value 0.999 | locus YJL154C, strain vps35, stronger effect = lower value 0.972 | locus YJL164C, strain tpk1, stronger effect = lower value 1.01 | locus YJL166W, strain qcr8, stronger effect = lower value 0.984 | locus YJL168C, strain set2, stronger effect = lower value 1 | locus YJL187C, strain SWE1 (second series), stronger effect = lower value 1.02 | locus YJL187C, strain SWE1, stronger effect = lower value 0.992 | locus YJR043C, strain POL32, stronger effect = lower value 1.01 | locus YJR066W, strain TOR1, stronger effect = lower value 0.923
